Data as given in paper PMC4336329 (PLoS ONE, 2015).
The whole screen tested about 310,000 compounds, of which about 14,000 (4.5%) showed an effect of 50% or more. Effects have a minus sign here. This is one part of a sample in which strong results are shown more often than they occur.

biological target: human ether-à-go-go-related gene (hERG) potassium channel (human, UniProt Q12809); experiment: primary screen, population patch clamp on CHO cells stably expressing hERG; higher = less effect of the substance
Sequence (Q12809 whole entry, looked up): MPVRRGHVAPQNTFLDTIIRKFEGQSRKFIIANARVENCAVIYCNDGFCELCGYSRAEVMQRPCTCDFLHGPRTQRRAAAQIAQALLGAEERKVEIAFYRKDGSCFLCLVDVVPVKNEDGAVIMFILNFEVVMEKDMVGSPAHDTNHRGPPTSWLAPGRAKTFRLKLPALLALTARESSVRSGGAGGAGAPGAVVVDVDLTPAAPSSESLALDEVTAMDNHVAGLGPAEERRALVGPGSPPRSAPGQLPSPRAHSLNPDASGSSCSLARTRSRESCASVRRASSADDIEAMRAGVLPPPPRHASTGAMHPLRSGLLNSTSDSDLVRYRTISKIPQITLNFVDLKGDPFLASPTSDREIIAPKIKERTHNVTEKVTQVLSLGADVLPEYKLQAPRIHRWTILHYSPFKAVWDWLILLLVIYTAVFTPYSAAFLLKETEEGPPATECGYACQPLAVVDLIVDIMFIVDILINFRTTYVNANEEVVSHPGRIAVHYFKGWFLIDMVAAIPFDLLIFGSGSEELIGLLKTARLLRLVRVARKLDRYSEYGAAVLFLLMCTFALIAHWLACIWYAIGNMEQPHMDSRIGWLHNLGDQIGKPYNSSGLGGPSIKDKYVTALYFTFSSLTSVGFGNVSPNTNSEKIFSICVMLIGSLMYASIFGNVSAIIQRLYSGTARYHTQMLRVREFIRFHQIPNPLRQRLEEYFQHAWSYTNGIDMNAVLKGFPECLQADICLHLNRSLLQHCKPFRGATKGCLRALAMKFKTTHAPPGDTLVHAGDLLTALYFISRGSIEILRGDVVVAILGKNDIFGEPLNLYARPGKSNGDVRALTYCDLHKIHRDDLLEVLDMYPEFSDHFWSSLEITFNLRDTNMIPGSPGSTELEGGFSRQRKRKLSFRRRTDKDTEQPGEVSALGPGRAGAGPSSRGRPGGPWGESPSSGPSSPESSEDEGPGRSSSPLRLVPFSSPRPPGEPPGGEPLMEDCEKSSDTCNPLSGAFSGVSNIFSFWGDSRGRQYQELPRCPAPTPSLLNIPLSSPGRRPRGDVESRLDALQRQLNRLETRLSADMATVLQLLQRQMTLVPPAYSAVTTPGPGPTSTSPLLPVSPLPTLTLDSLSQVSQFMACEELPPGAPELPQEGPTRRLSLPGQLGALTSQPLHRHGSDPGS
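Note: peak tail current of the secondary pulse compared with the same well before compound.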

SMILES	hERG current change (%, negative = inhibition) at 10uM
CCc1ccc(Nc2nc(N3CCOCC3)nc(N3CCOCC3)n2)cc1.Cl	8.6%
COc1ccc(CNCCCO)cc1OC	4.57%
COc1ccc(CN(C)C(=O)c2ccc(NS(=O)(=O)c3ccc(F)cc3)cc2)c(OC)c1OC	-55.6%
COc1ccc(/C=C/C(=O)NCCOc2ccc(C)cc2)cc1	6.3%
CN(Cc1ccccc1)CC1CCCN(CCc2ccccc2F)C1 (stereo not drawn)	-49.9%
O=C(CSc1nc(-c2ccccc2)c(-c2ccccc2)[nH]1)NCc1ccco1	-1.63%
Cc1ccc(Cc2c(C)nc3nc(SCC(=O)NCCCN4CCCC4)nn3c2C)cc1	-28.4%
CCOc1cc(N2CCOCC2)c(OCC)cc1NC(=O)CN1C(=O)NC(Cc2ccccc2)C1=O (stereo not drawn)	-25.5%
Cc1ccc(C(=O)c2coc3ccc(O)c(CN(C)C)c23)cc1.Cl	-54.7%
O=C(/C=C/c1ccc([N+](=O)[O-])cc1)NCc1ccco1	-24.1%
CS(=O)(=O)c1ccc2nc(NC(=O)c3ccc(Cl)cc3)sc2c1	6.42%
CCc1ccccc1NC(=O)C1CCN(C(=O)N2CCOc3ccccc32)CC1	1.77%
Cc1ccc(CNc2ncc(-c3ccccc3)n2C)o1.O=C(O)C(=O)O	-37%
O=C(O)C1CSC(c2ccccc2Cl)N1C(=O)c1ccc(Cl)cc1 (stereo not drawn)	14.9%
COc1ccc(Nc2nc(N)nc(CN3CCOCC3)n2)cc1	-5.46%
COc1ccc(-c2nc3c(n2O)CCc2c-3no[n+]2[O-])cc1	10.6%
CCn1ccnc1CN(C)C(=O)c1ccc(OC2CCN(CCc3ccccc3)CC2)cc1	-24.8%
COc1ccc(C)cc1NC(=O)CN1CCN(S(=O)(=O)c2ccc(F)cc2)CC1	7.19%
CCN1CCCC1CNc1ncnc2c1[nH]c1ccc(F)cc12 (stereo not drawn)	-76.6%
CCOc1ccc(Nc2nc(N)c3ccccc3n2)cc1.Cl	-41.8%
Cn1cc(CN2CCC(C(=O)Nc3cccc(-c4cccc(F)c4)c3)CC2)cn1	-67.4%
COc1cc(OC)cc(C(=O)N[C@H](C(=O)Nc2ccc3c(c2)OCO3)C(C)C)c1	11%
COC(=O)C1CCN(Cc2cn(Cc3ccccc3)nc2-c2cc3ccccc3o2)CC1	-75.9%
COc1ccc(CSc2nc(C)[nH]c2[N+](=O)[O-])cc1[N+](=O)[O-]	4.63%

SMILES	hERG current change (%, negative = inhibition) at 10uM
COc1cc(NC(=O)c2ccnnc2)cc(C(=O)Nc2cccc(C(F)(F)F)c2)c1	-52.8%
CCN(C(=O)CN1C(=O)NC(c2ccccc2)(c2ccc(C)c(C)c2)C1=O)C1CCCCC1 (stereo not drawn)	-33.3%
COc1ccccc1N1CCN(C(=O)c2c(-c3ccccc3Cl)noc2C)CC1	-51.2%
C[C@]12CC[C@H](O)C[C@@H]1CC[C@@H]1[C@@H]2CC[C@]2(C)C(=O)CC[C@@H]12	-58.3%
CN(CCc1nc2ccc(Cl)cc2[nH]1)Cc1nc(CC2CC2)no1	-50.8%
Cc1ccc(S(=O)(=O)N(C)/N=C/c2ccc(C(=O)O)cc2)cc1	-7.51%
CCNc1c2c(nc3ccccc13)CC(C)(C)CC2=O.O=C(O)C(=O)O	-69.9%
O=C1C2=C(C(c3ccccc3)=NCCN2)C(c2cccc([N+](=O)[O-])c2)N1c1ccccc1 (stereo not drawn)	-21.3%
Cc1cc(C(=O)Nc2ccccc2Cl)c2ccccc2n1	-2.16%
C=CC(C)(C)O[C@@H]1O[C@H](CO)[C@@H](O)[C@H](O)[C@H]1O	40.6%
CCCOc1ccc(C(C)=O)cc1CSc1nc(O)cc(=O)[nH]1	14.4%
CCCCN(CC)CCCNC(=O)c1cc2c(=O)[nH]c3ccccc3c2s1	-0.682%
CCOC(=O)c1[nH]c2ccc(Br)cc2c1NC(=O)CCN1CCCC(C)(C)C1	-75.7%
Fc1ccc(CNCc2ccc(Br)cc2)cc1	-28.5%
COP(=O)(OC)c1nc(-c2ccc(C)cc2)oc1N1CCCCC1	-10.2%
CCCC(=O)N1CCC(CCC(=O)NC2CC2)CC1	7.63%
CCCCCCn1c(N(CC)CC)nc2c1c(=O)[nH]c(=O)n2C	-63.6%
NS(=O)(=O)c1ccc2nc(NC(=O)c3ccncc3)sc2c1	13.9%
CC(=O)c1ccc(N2C(=O)C3C4C=CC(CC4)C3C2=O)cc1 (stereo not drawn)	13.6%
NSc1nc(N)c2nc(-c3ccccc3)c(-c3ccccc3)nc2n1	4.96%
COc1cc(N/C(N)=N/c2nc(C)cc(C)n2)cc(OC)c1	-49.8%
CCOC(=O)c1nc2cc3n(c(C)c-2c1C)C(C)C(CC)=C3C.Cl (stereo not drawn)	-66.7%
O=C(Cn1cnc2ccccc2c1=O)NCCC(=O)Nc1ccc2c(c1)OCO2	16.4%
CCOCCCN1C(=O)C(=O)N(CC(=O)N2c3ccccc3NC(=O)CC2C)C1=O (stereo not drawn)	17.2%

SMILES	hERG current change (%, negative = inhibition) at 10uM
O=C1CCCN1CCCn1cnc2c([nH]c3ccc(F)cc32)c1=O	-42.2%
O=C(CNC(=O)/C(=C\c1ccc(Br)cc1)NC(=O)c1ccccc1)OCc1ccccc1	-59.9%
O=C(/C=C/c1ccccc1)Nc1cccnc1	-26%
COc1ccc(N(C(=O)c2ccc(Cl)cc2)C2=CC3CCC(C2)N3C)cc1.Cl (stereo not drawn)	-82%
COc1ccc(C2/C(=C(/O)c3ccc(C)cc3)C(=O)C(=O)N2CC2CCCO2)cc1OC (stereo not drawn)	20.8%
CCOC(=O)N1CCN(C(=O)COc2cccc3c2CCN(Cc2ccccc2F)C3=O)CC1	-31.4%
CC(=O)Nc1cccc(C(=O)NC(C)c2ccc(-n3ccnc3)cc2)c1 (stereo not drawn)	-0.474%
Cn1ccnc1SCC(=O)c1cc2ccccc2o1	4.65%
CC(C)CCNC(=O)C12CN(Cc3ccccc3)CC1C(c1cccc([N+](=O)[O-])c1)=NO2 (stereo not drawn)	-32.9%
NC(=S)NNc1c(F)c(F)c(F)c(F)c1F	28.9%
CC1=CC(=C(C#N)c2nc3ccccc3s2)C=C(C)N1c1ccc(F)cc1F	13.3%
CC(C)(O)CC[C@@H](O)[C@](C)(O)C1CC[C@@]2(O)C3=CC(=O)[C@]4(O)C[C@@H](O)[C@@H](O)C[C@]4(C)C3CC[C@]12C (stereo partly drawn)	30.1%
O=C1c2ccccc2-c2ncnc3c(N4CCOCC4)cc(N4CCOCC4)c1c23	-60%
COc1cc(Cl)c(C)cc1NC(=O)CN1CCN(C(=O)C2CC2)CC1	-59.6%
CCc1ccc(NC(=O)C(=O)NCC(O)c2ccccc2)cc1 (stereo not drawn)	8.25%
CN=c1sc2ccccc2n1CC(O)COc1ccccc1 (stereo not drawn)	-57.5%
COc1ccc(C(=O)N2CCC(C(=O)Nc3ccc(OC)c(OC)c3)CC2)cc1	1.37%
CCN(CC)CCNCC(=O)Nc1ccc(Oc2ccccc2)cc1	-70.5%
CCC(CO)NS(=O)(=O)c1cc(-c2nn(C)c(=O)c3ccccc23)ccc1C (stereo not drawn)	-3.69%
Cc1cccc(N/C(N)=N/c2nc(C)cc(C)n2)c1	-28%
COc1ccc(-c2cccc(NS(=O)(=O)c3ccc([N+](=O)[O-])cc3)c2)nn1	-15.2%
CCOc1ccccc1NC(=O)C(c1ccccc1)N1CCN(C(=O)c2ccco2)CC1 (stereo not drawn)	-57.7%
O=C(Cn1cnc2c(cnn2-c2ccccc2)c1=O)Nc1cc(S(=O)(=O)N2CCOCC2)ccc1Cl	-32.2%
Cc1nc2scc(-c3ccccc3)c2c(=O)n1N	-1.43%

SMILES	hERG current change (%, negative = inhibition) at 10uM
Cc1ccc(NC(=O)CSCc2ccco2)cc1	21.7%
CCc1ccc(S(=O)(=O)N/N=C\c2ccc3c(c2)OCO3)cc1	9.85%
C/C(=N\NC(=O)c1ccco1)c1cc(Cl)sc1Cl	-6.11%
CCC1CCCCN1CCCNC(=O)c1ccc2nc(N3CCC(C)CC3)sc2c1 (stereo not drawn)	-64.5%
Cn1c(=NC(=O)C2=NNC(=O)CC2)sc2ccccc21	15.2%
COc1ccc(/C=C/C(=O)N2CC(C)OC(C)C2)cc1OC (stereo not drawn)	-11%
CCCN1CCC(=O)N(CCOc2ccccc2)CC1	-6.3%
Cc1ccc(-c2nc(CN3CCCC(C(=O)N4CCOCC4)C3)c(C)o2)cc1 (stereo not drawn)	-37.5%
O=S(=O)(N1CCOCC1)N1CCCN(S(=O)(=O)N2CCOCC2)CC1	5.76%
CN1CCC(=C(c2ccc(Cl)cc2)c2ccccn2)CC1.O=C([O-])/C=C\C(=O)[O-]	-40.5%
C=C1C(=O)O[C@@H]2C[C@@H](C)[C@@H]3C=CC(=O)[C@@]3(C)[C@@H](OC(=O)CC(=O)O[C@H]3[C@@H]4C(=C)C(=O)O[C@@H]4C[C@@H](C)[C@@H]4C=CC(=O)[C@]43C)[C@H]12	-38.6%
CN(CCc1ccccn1)Cc1ccc(Cl)c(Cl)c1	-36.3%
CCCC(=O)NCCc1nc2ccccc2n1CCC	1.27%
CCC(C)C(NC(=O)C1CCC(C)CC1)C(=O)NC(C(=O)OC)C(C)C (stereo not drawn)	-0.903%
O=C(NCC(=O)N(c1cccnc1)C(C(=O)NC1CCCC1)c1ccccc1F)c1ccco1 (stereo not drawn)	-0.301%
O=C1CCCc2c1cc(C(=O)O)c(=O)n2-c1ccccc1	13.9%
OCC[C@@H]1C[C@@H](O)[C@H](O)[C@@]2(CCCO2)O1	6.76%
CCc1ccc(CN2CCC(n3nccc3NC(=O)C3CCCC3)CC2)cc1	-76.3%
Cc1cc(C)c(OCC(=O)Nc2nnc(-c3ccco3)o2)c(C)c1	1.74%
CN(Cc1nc2ccc(F)cc2[nH]1)Cc1nc(CC2CC2)no1	-12.3%
COc1ccc(/C=N/N2C(=O)CN(C(=O)c3ccccc3)C2c2ccc(OC)cc2)cc1 (stereo not drawn)	-4.19%
